Screening results as filed in PubChem BioAssay.
CHRM1 PAM: positive allosteric modulators of human M1 muscarinic receptor | AID 588819 | activation, % at 3 µM | P11229 | 360,000 tested, 0.088% active | CHO-K1 hM1, Fluo-8 calcium fluorescence, ACh EC20; 0% = ACh EC20, 100% = maximal ACh; in the data active = activation above about 19%, passing the limit was not always enough
Target sequence (P11229 whole entry, looked up): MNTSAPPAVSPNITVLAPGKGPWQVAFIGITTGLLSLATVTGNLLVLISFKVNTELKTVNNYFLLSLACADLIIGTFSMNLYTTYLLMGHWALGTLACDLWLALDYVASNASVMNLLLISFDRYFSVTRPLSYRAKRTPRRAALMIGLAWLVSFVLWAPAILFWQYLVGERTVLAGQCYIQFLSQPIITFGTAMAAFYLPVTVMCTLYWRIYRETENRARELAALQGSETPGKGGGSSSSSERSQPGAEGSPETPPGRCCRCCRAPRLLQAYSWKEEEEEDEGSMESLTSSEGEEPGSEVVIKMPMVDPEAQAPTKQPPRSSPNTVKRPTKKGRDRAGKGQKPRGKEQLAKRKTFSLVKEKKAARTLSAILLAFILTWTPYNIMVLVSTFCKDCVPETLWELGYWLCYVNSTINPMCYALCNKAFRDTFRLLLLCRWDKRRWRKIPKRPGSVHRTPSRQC
M1 ag parental: M1 agonist counterscreen hit in parental CHO-K1 cells | Fluo-8 calcium fluorescence; scaled to maximal ATP response, vehicle zero | activation, % at 3 µM | 360,000 tested, 0.48% active; in the data active = activation above about 15%;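 note: untransfected CHO-K1 host cells lacking M1 receptor as counterscreen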
M1 antag: blocks human M1 muscarinic receptor | P11229 | CHO-K1 hM1, Fluo-8 calcium fluorescence, ACh EC80 antagonist | inhibition, % at 3 µM | 360,000 tested, 1.3% active;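 active = percent inhibition above its own plate's cutoff, namely the mean of that plate's compound wells plus 3 SD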;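 note: peak over basal fluorescence ratio during 140 s after agonist addition; 0% = ACh EC80 plus DMSO and 100% = DMSO alone without agonist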
CHO-K1 Ca antag: M1 antagonist counterscreen hit in parental CHO-K1 cells; ATP-induced calcium, Fluo-8 fluorescence; inhibition, % at 3 µM; 360,000 tested, 0.6% active; AID 602250;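 active = inhibition above a per-plate cutoff, the plate's mean sample inhibition plus 3 SD, cut at about 24% in these data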;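 note: 0% = DMSO plus EC80 ATP and 100% = DMSO alone without ATP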
CHRM1 agonist: agonists of human M1 muscarinic receptor; CHO-K1 hM1, Fluo-8 calcium fluorescence, agonist mode; 0% DMSO, 100% acetylcholine EC100; activation, % at 3 µM; 360,000 tested, 0.33% active;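 active = activation above the run's mean compound activation plus 3 SD, cut at about 16% in these data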;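 note: peak over basal fluorescence ratio within a 140 s kinetic read after compound addition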
M1 PAM parental: nonselective activator or artifact in parental CHO-K1 calcium assay; 360,000 tested, 0.02% active; activation, % at 3 µM; ATP EC20, Fluo-8 calcium fluorescence; 0% at ATP EC20, 100% at ATP max;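 active = activation above the run cutoff, the mean activation of all test compounds plus 3 SD, cut at about 40% in these data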;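 note: peak over basal fluorescence ratio in a 140 s read after ATP addition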
* marks the source's active call; other numbers are inactive results; x = not tested or not shown. Hits are enriched below; roughly 2.3% of the tested compounds scored in any of these assays.

SMILES | CHRM1 PAM | M1 ag parental | M1 antag | CHO-K1 Ca antag | CHRM1 agonist | M1 PAM parental
C[N+]1(CC(=O)Nc2ccccc2Cl)CCN(C(=O)c2cccs2)CC1 | -12.2 | 0.3 | 33.3* | -19.1 | -4.8 | 15.7
CC1CCCN(S(=O)(=O)c2ccc(NC(=O)CNC3CCCC3)cc2)C1 (stereo unspecified) | -2.1 | 4.2 | -7.3 | -22.7 | -12.3 | 21.6
CCOC(=O)c1cc(-c2ccc(F)cc2)n(CC(=O)N2CCCC2)c1C | 5.1 | 15.4* | -5.9 | 3.3 | -1.8 | 11.8
CC(C)N1CCN(Cc2ccc(-c3ccccc3Cl)o2)CC1CCO (stereo unspecified) | -3.1 | 1.1 | 2.3 | -8.8 | -12.3 | -2.1
Cc1noc(-c2ccccc2)c1NC(=O)Nc1ccc(Cl)cc1 | -24.3 | 15.1* | 41.1* | 1.6 | 0.3 | 5.7
Cc1cc(Br)cn2c(Cc3ccsc3)c(C(C)(C)C)nc12 | -20.8 | 1.9 | 21.1 | -19.2 | -6.5 | 7.0
O=C(C[C@@H]1C/C=C\CCC(=O)O[C@H](c2ccccc2)CNC1=O)N[C@H](CO)Cc1ccccc1 | 5.7 | 6.2 | 2.8 | -17.1 | 17.9* | 19.3
CC(C)N1CCCC(C)(C(=O)Nc2cccc(Oc3ccccc3)c2)C1 (stereo unspecified) | -20.4 | 0.3 | 35.9* | -14.2 | -10.5 | 13.6
CC(C)Cc1nnc(NC(=O)CCC(=O)N2CCN(Cc3ccc(Cl)cc3)CC2)s1 | -6.2 | 5.0 | 4.7 | -6.1 | 12.5 | 1.0
C=CCN1C(=O)/C(=C/c2ccc(OCC(=O)O)cc2)S/C1=N/c1nccs1 | 1.6 | 0.2 | 1.2 | -11.8 | -4.7 | 13.3
Cc1cccc(NC(=O)CCN2CCC(C)CC2)c1 | 3.4 | 7.8 | -5.0 | -6.3 | -5.6 | 20.8
O=[N+]([O-])c1ccc(Sc2cccc[n+]2[O-])c2nonc12 | -1.5 | 0.2 | 43.8* | 88.0* | 4.8 | -24.9
CN(Cc1ccc(Cl)cc1)C(CCc1ccccc1)C(=O)NC1CCCCC1 (stereo unspecified) | -3.5 | -0.2 | -18.0 | 4.1 | -3.4 | -8.4
Clc1cccc(Cc2c(C3CCCCC3)nc3ccc(Cl)cn23)c1 | -5.1 | 0.2 | 0.4 | 1.6 | -9.0 | 15.9
Cc1ccc(NC(=O)Nc2ccccc2)cc1[N+](=O)[O-] | -8.3 | 13.0 | 14.6 | 6.5 | 2.6 | -4.2
CCC1C(C#N)=C(SCC(N)=O)NC2=C1C(=O)CC(C)(C)C2 (stereo unspecified) | 6.2 | 0.9 | -7.2 | -6.6 | -3.0 | 10.1
Cc1ccc(Cc2c(C)nc3nc(SCC(=O)NCCCN4CCCCC4)nn3c2C)cc1 | -25.1 | 1.5 | 26.4* | -6.2 | -11.3 | 15.4
CN(C)CCCN(C(=O)CCc1ccccc1)c1nc2c(F)cccc2s1 | 7.5 | 17.9* | -10.6 | 0.5 | -7.1 | 20.5
Oc1ccc(CCNc2ncnc3ccc(Cl)cc23)cc1 | -22.3 | 15.5* | 34.8 | 8.2 | 7.4 | 0.0
S=c1[nH]nc(Cn2cnc3ccccc32)n1-c1ccccc1 | 4.2 | 3.8 | -4.8 | -6.1 | -4.9 | 2.8
Cn1cc(/C=C(\NC(=O)c2ccccc2Cl)C(=O)NCCCn2ccnc2)c2ccccc21 | 6.8 | 0.6 | -1.0 | -4.5 | -3.3 | -1.1
O=C(OCC(=O)N(Cc1ccccc1)Cc1ccccc1)c1ccccc1NCCO | -7.9 | 6.2 | 20.8* | 9.5 | 0.5 | -4.3
Cc1ccc2c(c1)[C@H]1[C@H](CO2)[C@H](c2ccccc2)[C@]2(C)C(=O)Nc3ccc(Cl)cc3C(=O)N12 | -21.9 | 0.5 | 35.2* | -16.1 | -6.0 | 8.6
O=C(COc1ccc(F)cc1Br)NCCCN1CCCC1=O | 12.5 | 0.0 | -17.1 | 5.7 | -3.5 | -8.3
COc1ccccc1CN(C)C(=O)c1cc(C)nc2ccccc12 | -0.2 | 4.1 | -4.4 | -8.9 | -1.6 | 12.1
SMILES | CHRM1 PAM | M1 ag parental | M1 antag | CHO-K1 Ca antag | CHRM1 agonist | M1 PAM parental
COc1ccc(-n2cc(-c3ccccc3)c3c(N4CCOCC4)ncnc32)cc1 | -11.5 | 5.6 | 39.7* | -7.1 | -3.7 | 10.6
COCc1cc(CNC(=O)C2CCC(=O)N(Cc3ccccc3F)C2)[nH]n1 (stereo unspecified) | -2.7 | -0.2 | 6.7 | 4.8 | -2.2 | -19.4
CN1CCC(CC(C(=O)N2CCCC2)(c2ccccc2)c2ccccc2)C1 (stereo unspecified) | -26.7 | 0.8 | 60.5* | -6.8 | -8.2 | -17.3
Cc1ccc(/C=C/C(=O)Nc2sc3c(c2C#N)CCCC3)o1 | 14.3 | -0.9 | -4.1 | 37.5* | 0.5 | -16.9
O=C(C[n+]1cc(-c2ccccc2)n2c1CCC2)N1c2ccccc2Sc2ccccc21 | -26.4 | 0.3 | 98.7* | -6.2 | -8.0 | 17.6
FC(F)(F)c1cnc(N2CCCN(C(=S)Nc3ccccc3)CC2)c(Cl)c1 | -11.7 | 16.6* | 20.7 | 5.1 | -0.5 | 11.0
